The results in this text go back to PubChem BioAssay (NCI).

Assay in all cases: NCI-60 one-dose screen, 48 h (100 = growth as untreated, 0 = no growth, -100 = all killed)
Conditions in all cases: 10 µM unless noted

In assay [1] the test system is NCI-H23 lung.
Assay [2] has as its system NCI-H226 lung.
In assay [3] the test system is NCI-H322M lung.
In assay [4] the test system is HOP-62 NSCLC.
The test system of assay [5] is NCI-H460 lung.
Assay [6] has as its system HOP-92 NSCLC.
Assay [7] relates to NCI-H522 lung.
The test system of assay [8] is A549/ATCC NSCLC.
The subject of assay [9] is 786-0 renal.
The test system of assay [10] is COLO 205 colon.

SMILES strings stand for the structures. This is part of a sample that, as a whole, favours compounds with a hit. Of some 83,000 tested, about 20% had one in any assay.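 Results are percent growth after 48 hours of single-concentration exposure. 100 means growth as in untreated cells, lower positive values show inhibition; negative values down to -100 show cell death.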 A number with no mark means an inactive call. Active and inactive are the calls of the source. How the source made its calls: active means growth percent below 10; inactive means the rest.

For the compound `COc1cc2cc(Oc3cccc(NC(=O)Nc4cc(C(F)(F)F)cc(C(F)(F)F)c4)c3)c(C)nc2cc1OC`, the growth was 2.28% (active) in assay [1]; -10.2% (active) in assay [2]; 14.9% in assay [3]; -54.1% (active) in assay [4]; 7% (active) in assay [5]; -25.4% (active) in assay [6]. Besides, the growth was -33.4% (active) in [7], 5.93% (active) in assay [8], -16.6% (active) in [9] and -81.2% (active) in assay [10].
Take `O=C(Cc1ccc(/C=C/C(=O)c2nccs2)cc1)Nc1ccccc1`: the growth in [1] was 97.3%; in [2] it was 100%; in assay [3] it was 100%; in assay [4], 103%; in assay [5], 103%; in [6], 91.3%. For the same compound, the growth is 78.5% in [7], 88.8% in assay [8], 93.8% in [9] and 122% in assay [10].
In the case of `CC[C@]12C=CCN3CC[C@@]4(c5cc(NC(=O)CCC(=O)O[C@H]6CC[C@H]7[C@@H]8CCC9=CC(=O)CC[C@@H]9[C@H]8CC[C@]67C)c(OC)cc5N(C)[C@H]4[C@@](O)(C(=O)OC)[C@@H]1OC(C)=O)[C@@H]32`, the growth in assay [1] is 90.7%; in assay [2], 86.5%; in [3] it was 91.1%; in assay [4], 89.3%; in assay [5] it was 77.4%; in [6], 64.6%. For the same compound, the growth in assay [7] was 69.9%; in [8], 74.3%; in [9] it was 86%; in assay [10], 89.8%.
Regarding `Brc1ccc(Nc2csc(-c3ccccn3)n2)cc1`, the growth in assay [1] is 87.7%; in assay [2] it was 70.1%; in assay [3], 84.1%; in [4] it was 88.2%; in [5], 96.7%; in assay [6], 102%. Moreover, the growth is 78.9% in [7], 99.4% in assay [8], 98.9% in assay [9] and 111% in assay [10].
As for `N#CC(C#N)=Cc1cc2ccccc2nc1Oc1ccc(C(F)(F)F)cc1`, the growth in [1] is 81.8%; in assay [2], 77.1%; in assay [3], 99.2%; in [4], 93.7%; in [5], 97.4%; in assay [6] it was 48.7%. For the same compound, the growth is 91.8% in [7], 99.5% in [8], 98.8% in assay [9] and 101% in [10].
As to `CN(C)CC(O)c1ccc(/C=C/c2ccc(Cl)cc2)cc1` (stereo not given), the growth in assay [1] is 33.5%; in assay [2], 73.4%; in [3], -9.83% (active); in [4], -50.2% (active); in [5], -54.6% (active); in [6], 15.5%. Besides, the growth is -84.4% (active) in assay [7], -92.3% (active) in [8], 13.8% in assay [9] and -46.4% (active) in assay [10].
Take `C=C1C(=O)O[C@H]2[C@H]1CC/C(COC(=O)NCc1c[nH]c3ccc(F)cc13)=C\CC[C@@]1(C)O[C@@H]21`: the growth is 48.4% in assay [1]; 4.11% (active) in assay [2]; 80.9% in assay [3]; 62.4% in [4]; 27.9% in assay [5]; -18.1% (active) in assay [6]. In addition, the growth in assay [7] was -75.2% (active); in [8] it was 54.6%; in [9], -51.5% (active); in [10] it was -59.1% (active).
`NC1[C@H](c2c[nH]c3ccccc23)c2c([nH]c3ccccc23)[C@H]1c1c[nH]c2ccccc12` (stereo not given in full): the growth in [1] was 85.7%; in [2] it was 92.1%; in [3], 91.6%; in [4], 90.1%; in assay [5], 97.1%; in assay [6], 84.2%. Moreover, the growth in assay [7] was 88.5%; in assay [8], 90.6%; in assay [9], 96.4%; in [10] it was 110%.
Consider `COc1ccc(/C=C(\C#N)n2nc3cccc(F)c3n2)cc1`, for which the growth is 101% in [1]; 96.9% in [2]; 98.6% in assay [3]; 105% in assay [4]; 106% in assay [5]; 96.1% in [6]. For the same compound, the growth in [7] is 93%; in [8], 98.1%; in [9], 96.6%; in assay [10] it was 115%.
Turning to `O=[N+]([O-])CC(c1ccccc1)c1c[nH]c2ccccc12` (stereo not given), the growth in assay [1] was 68.5%; in assay [2], 63.6%; in [3], 97.6%; in assay [4], 56%; in assay [5], 52.6%; in [6] it was 75.7%. The growth in assay [7] was 5.68% (active); in [8], 42.4%; in assay [9], 70%; in assay [10], 54.1%.
`CN1[C@@H]2CC[C@H]1/C(=C\c1ccccc1)C(=O)/C2=C/c1ccccc1`: the growth in [1] was 29.7%; in [2], 45.8%; in [3], 51.2%; in assay [4], 95.8%; in [5] it was 13.8%; in [6] it was 84.3%. Further, the growth in assay [7] is 48.2%; in assay [8] it was 45.3%; in assay [9], 45.3%; in assay [10], 12.9%.
Take `CCCCCCNC(=O)Oc1ccc(/C(=C(\C)c2ccccc2)c2ccc(OCCCN(C)C)cc2)cc1`: the growth was 82.8% in [1]; 104% in [2]; 75.2% in assay [3]; 98.3% in assay [4]; 39.1% in assay [5]; 83.7% in [6]. Also, the growth in assay [7] was 88.9%; in assay [8], 72.7%; in assay [9], 71%; in [10], 58.1%.
For the compound `C=C(C)[C@@H]1CC[C@]2(C(=O)N[C@H](CO)Cc3ccccc3)CC[C@]3(C)[C@H](CC[C@@H]4[C@@]5(C)CCCNC(C)(C)[C@@H]5CC[C@]43C)[C@@H]12`, the growth in assay [1] was -71.9% (active); in assay [2], -55.7% (active); in assay [3], -86% (active); in [4], -86.2% (active); in assay [5], -86.2% (active); in assay [6], -88.5% (active). Further, the growth in assay [7] is -79.2% (active); in assay [8], -83.1% (active); in [9], -90.7% (active); in assay [10] it was -83.4% (active).
